# Compound activity from PubChem.
# In the library only some 3.1% were active in any assay of this set; here they are far more common.
# PPC-1+TRAIL kill – PPC-1 cancer cell killing with TRAIL present. PPC-1 cells + TRAIL, ATPLite viability luminescence. cell killing (% activity), % at 4 µM or 5 µM. actives 0.41% (n = 220,000). AID 1443;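 active = cell killing above 50% in the first pass at 4 µM, then a duplicate retest at 5 µM averaging 50% or more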;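 also: plate controls were cells with TRAIL plus DMSO for no effect and medium-only wells lacking cells for full effect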
# KKLEB cytotox – reduces viability of KKLEB cystic fibrosis airway cells; KKLEB CF airway cells viability, ATPlite luminescence, overnight; active compounds read low; cells stimulated with P. aeruginosa culture filtrate; activity change (cytotoxicity), % at 5 µM; actives 0.36% (n = 360,000);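 active = corrected activity change at or below -50% at 5 µM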
# C8 TRAIL sens – caspase-8 TRAIL sensitization; NB7+C8 cells + TRAIL, ATPlite viability luminescence; inhibition (viability loss, TRAIL sensitization), % at 10 µM; actives 1% (n = 360,000);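 active = compounds causing at least 50% loss of cell viability in the single-dose screen, relative to plate controls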
# CF NFkB block – blocks PAF-induced NF-kB reporter in cystic fibrosis cells | KKLEB NF-kB-GFP reporter, GFP fluorescence overnight | inhibition, % at 5 µM | actives 0.86% (n = 360,000);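 active = at least 50% inhibition at 5 µM, scaled per plate between neutral and stimulator controls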;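 also: PAF is a Pseudomonas aeruginosa culture filtrate used as stimulus; plate controls were PAF-stimulated DMSO wells for no effect and unstimulated DMSO wells for full effect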
# HIF-2a block – inhibitors of HIF-2a; inhibition, % at 18.8 µM; actives 0.72% (n = 360,000); 786-0 RCC cells HIF-2a reporter, luciferase luminescence, overnight;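 active = inhibition of the luminescence signal of 40% or more relative to plate controls, in a single-dose primary screen at 18.75 µM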
# Peg3 prom inh – inhibitors of Peg3 promoter; actives 1.7% (n = 360,000); inhibition, % at 20 µM; HeLa PEG-Prom luciferase reporter, luminescence, overnight;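 active = inhibition of at least 50% at 20 µM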
# PPC1 cytotox – kills PPC-1 cells; shares compounds with PPC-1+TRAIL kill; PPC-1 viability, ATPlite luminescence, overnight; cytotoxicity, % at 5 µM; actives 50% (n = 1,200); AID 1447;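 active = reconfirmed compounds whose average cytotoxicity reaches 50% or more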;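 also: 0% = DMSO-treated cells and 100% = wells holding medium but no cells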
# * hit, by the source's call; . = no result given.
SMILES,PPC-1+TRAIL kill,KKLEB cytotox,C8 TRAIL sens,CF NFkB block,HIF-2a block,Peg3 prom inh,PPC1 cytotox
N=c1cc(C2(O)CCCCC2)n2c(nc3ccccc32)s1,75.0*,-5.9,84.3*,-5.4,-54.4,-144.7,78.5*
C/C(=N/NC(=O)c1cccs1)c1c(C)[nH]n(-c2nc3ccccc3s2)c1=O,76.5*,6.2,88.6*,-11.1,-113.7,-102.8,74.6*
Cn1cnc2nc[nH]c2c1=O,.,5.7,2.7,-13.7,12.6,7.1,.
O=C(CCCCn1c(=O)c2ccccc2n(Cc2ccc(F)cc2)c1=O)NCc1ccco1,-3.6,-4.5,15.5,10.7,12.8,34.3,2.1
FC(F)(F)c1nc2nc(Cl)c(Cl)nc2n1CCCN1CCOCC1,.,3.9,7.2,-34.2,-5.6,-3.0,.
COc1cc(/C=N/Nc2nn3cnnc3c3ccccc23)ccc1O,78.7*,-4.2,77.6*,-3.6,-115.0,-60.7,76.6*
COC(=O)C(C(=O)OC)c1cc2c(cc1CNS(=O)(=O)c1ccc(C)cc1)OCO2,.,.,-15.2,.,-9.8,.,.
CC(C)C[C@H]1COc2cc(N3CC[C@H](O)C3)ccc2S(=O)(=O)N1,.,.,0.9,.,1.9,.,.
CN(C(=O)CSc1nnc(-c2ccco2)n1C)C1CCCCC1,.,3.6,-1.8,-11.4,-15.5,-1.4,.
COc1ccc(-c2n(Cc3ccccc3)c3ccccc3[n+]2Cc2ccccc2)cc1,8.0,-31.8,24.6,47.8,19.0,47.8,4.6
COc1ccc(C(=O)N=c2nc3ccccn3s2)cc1,90.5*,-47.8,91.0*,-8.8,46.2*,-39.2,90.1*
CCNC(=O)C1CCCN(C(=O)c2cccc(Cl)c2)CC1 (configuration not stated),.,5.6,5.5,10.1,-2.9,-5.6,.
O=C(O)c1c2c(nc3ccccc13)/C(=C/c1ccc(O)cc1)CC2,48.2,-3.3,57.9*,-19.3,-18.5,10.3,48.9
Cc1nn(-c2ccccc2Cl)c2sc(C(=O)Nc3nnc(C4CC4)s3)cc12,32.8,-14.1,-10.6,13.5,20.0,17.9,.
C[C@@H]1CN([C@@H](C)CO)C(=O)CCCn2nncc2CO[C@@H]1CN(C)S(=O)(=O)c1cn(C)cn1,.,1.3,7.8,-10.1,0.3,-4.7,.
Cc1c(Cl)cccc1-n1cnc(=O)c2ccccc21,.,-1.9,-9.6,-1.3,24.7,9.1,.
CCCCN1C(=O)/C(=C2\SC(N3CCCCC3)=NC2=O)c2ccccc21,40.1,2.5,38.0,20.2,-217.6,-220.4,43.7
CCN(CC(=O)Nc1c(F)cccc1F)C(=O)c1ccc(N2CCCC2=O)cc1,.,8.4,2.8,-3.5,5.5,-9.2,.
Cc1oc2c(c(=O)c1C)C(=O)CC(c1ccccc1)C2 (configuration not stated),-2.5,10.1,9.9,8.4,19.5,6.9,.
O=C(c1ccco1)N1CCN(c2nc(C3CC3)nc3c2nnn3Cc2ccccc2Cl)CC1,12.7,-11.0,-3.1,-1.2,-4.2,28.0,4.4
COc1ccc(Cl)cc1NC(=O)N1CCN(S(C)(=O)=O)CC1,5.2,-3.1,9.8,-31.9,-14.5,-3.8,-9.3
N#Cc1nc(Nc2cc(F)cc(F)c2)c2ncn(CC(F)F)c2n1,.,-28.6,28.3,8.0,-229.7,-334.2,.
Cn1cnnc1SCCn1c(N2CCCCC2)nc2c1c(=O)[nH]c(=O)n2C,5.4,-4.0,-16.0,7.1,6.3,-2.9,4.2
Cc1ccc(-c2nn(-c3ccccc3)cc2/C=N/NC(=O)c2ccncc2)o1,28.6,7.4,18.1,-15.8,-167.0,-146.4,26.7
Cc1cc(/C=C2/C(=O)NN(c3ccccc3)C2=O)c(C)n1-c1cccc(O)c1,81.2*,-15.3,84.5*,6.1,-39.6,-98.2,82.9*
CN(C)S(=O)(=O)c1ccc(C(=O)NCCOc2ccccc2)cc1,-15.1,0.9,-11.2,-5.6,-188.9,-191.7,-2.1
O=C1/C(=C/c2ccc(N3CCOCC3)o2)SC(=Nc2ccccc2)N1CCc1c[nH]c2ccccc12,-11.6,-51.3*,33.8,-20.7,92.6*,102.0*,-5.9
CCOc1ccc(-c2cn3ccccc3n2)cc1,90.7*,-51.3*,84.1*,-24.7,-78.8,-82.6,88.6*
